Results filed as inconclusive are left out. Active and inactive are the calls of the source. How the source made its calls: active means hit-call score of the fitted dose curve at least 0.9, where 1 is the maximum; inconclusive means response in the unintended direction; inactive means score below 0.9.
Tests used:
[1] = target: Cellular tumor antigen p53 (Homo sapiens) (UniProt P04637); assay: TOX21_p53_BLA_p2_ratio: Tox21 HCT-116 p53 Agonism Beta-lactamase Assay, Ratio, Phase 2 (AID 2283592)
Procedure, shortened: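 HCT-116 cells with p53-responsive beta-lactamase reporter, 4000 cells/well, preincubated 5 h, then compound in DMSO (217-fold dilution) for 16 h at 37C. CCF4-AM substrate 2 h at room temperature; 460/530 nm emission ratio fitted upward versus DMSO.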

[2] = target: Cellular tumor antigen p53 (Homo sapiens) (UniProt P04637); assay: TOX21_p53_BLA_p3_ratio: Tox21 HCT-116 p53 Agonism Beta-lactamase Assay, Ratio, Phase 3 (AID 2283596)
Procedure, shortened: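 HCT116 p53-bla cells (4000/well) given compound in DMSO (217-fold dilution) after 5 h, incubated 16 h at 37C. CCF4-AM substrate 2 h at room temperature; 460/530 nm emission ratio, gain fitted against DMSO.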

[3] = TOX21_p53_BLA_p4_viability: Viability Assessment in the Tox21 HCT-116 p53 Agonism Beta-lactamase Assay, Phase 4 (AID 2283597);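 further: hits lower the luminescence signal meaning cytotoxicity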
Procedure, shortened: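 HCT-116 p53-bla cells, 4000/well, dosed after 5 h attachment and incubated 16 h at 37 °C, 5% CO2. Viability from CellTiter-Glo ATP luminescence after 30 min at room temperature, taken after the beta-lactamase read; loss of signal indicates cytotoxicity.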

[4] = target: Cellular tumor antigen p53 (Homo sapiens) (UniProt P04637); assay: TOX21_p53_BLA_p5_ratio: Tox21 HCT-116 p53 Agonism Beta-lactamase Assay, Ratio, Phase 5 (AID 2283599)
Procedure, shortened: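 HCT-116 p53-bla cells (4000/well) plated 5 h, dosed with compound (217-fold DMSO dilution) for 16 h at 37 C; CCF4-AM substrate 2 h at room temperature. Activity is the 460/530 nm emission ratio (405 nm excitation), fitted in gain-of-signal direction versus DMSO.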

[5] = TOX21_p53_BLA_p5_viability: Viability Assessment in the Tox21 HCT-116 p53 Agonism Beta-lactamase Assay, Phase 5 (AID 2283600)
Procedure, shortened: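 HCT-116 p53 beta-lactamase reporter cells, 4000/well, were exposed to compound (pin transfer, 217-fold dilution) for 16 hours at 37C. Cellular ATP was read by CellTiter-Glo luminescence after 30 min at room temperature.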

[6] = Tanguay_ZF_120hpf_MORT_legacy: (Legacy) Oregon State University Tanguay Lab 120 Hour Post-fertilization zebrafish Assay for Mortality (AID 2283633)
Procedure, shortened: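 Dechorionated Tropical 5D wild-type zebrafish embryos, one per well from 6 hpf, static exposure in 0.64% DMSO at 28C until 120 hpf. Mortality scored as binary by brightfield microscopy at 24 and 120 hpf.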

[7] = Tanguay_ZF_120hpf_YSE_legacy: (Legacy) Oregon State University Tanguay Lab 120 Hour Post-fertilization zebrafish Assay for Yolk Sac Edema (AID 2283634)
Procedure, shortened: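 Dechorionated Tropical 5D wild-type zebrafish embryos were exposed statically, one per well, from 6 to 120 hpf at 28C in 0.64% DMSO. Yolk sac edema was scored present/absent by brightfield at 120 hpf, and dead embryos were excluded.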

[8] = Tanguay_ZF_120hpf_AXIS_legacy: (Legacy) Oregon State University Tanguay Lab 120 Hour Post-fertilization zebrafish Assay for Body Axis Malformation (AID 2283635)
Procedure, shortened: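 Dechorionated wild-type Tropical 5D zebrafish embryos, one per well, statically exposed from 6 hpf to 120 hpf at 28C in 0.64% DMSO final. Body axis malformation scored present/absent by brightfield microscopy at 120 hpf; dead embryos excluded.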

[9] = Tanguay_ZF_120hpf_EYE_legacy: (Legacy) Oregon State University Tanguay Lab 120 Hour Post-fertilization zebrafish Assay for Eye Malformation (AID 2283636);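 further: binary presence or absence of eye malformation scored by brightfield in 120 hpf larvae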
Procedure, shortened: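 Dechorionated Tropical 5D zebrafish embryos, one per well from 6 hpf, static exposure to 120 hpf at 28C, 0.64% DMSO. Eye malformation scored present/absent by brightfield; dead embryos not scored.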

[10] = Tanguay_ZF_120hpf_SNOU_legacy: (Legacy) Oregon State University Tanguay Lab 120 Hour Post-fertilization zebrafish Assay for Snout Malformation (AID 2283637)
Procedure, shortened: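 Dechorionated tropical 5D wild-type zebrafish embryos exposed statically from 6 to 120 hpf at 28C, one per well, in 0.64% DMSO. Snout malformation scored as present/absent by brightfield at 120 hpf; dead embryos not scored.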

[11] = Tanguay_ZF_120hpf_JAW_legacy: (Legacy) Oregon State University Tanguay Lab 120 Hour Post-fertilization zebrafish Assay for Jaw Malformation (AID 2283638)
Procedure, shortened: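 Dechorionated Tropical 5D wild-type zebrafish embryos, one per well, exposed statically from 6 hpf to 120 hpf at 28C in 0.64% DMSO. Jaw malformation was scored by brightfield microscopy as present or absent. It was not scored in dead embryos.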

[12] = Tanguay_ZF_120hpf_OTIC_legacy: (Legacy) Oregon State University Tanguay Lab 120 Hour Post-fertilization zebrafish Assay for Otic Vesicle Malformation (AID 2283639)
Procedure, shortened: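 Tropical 5D wild-type zebrafish embryos statically exposed in 0.64% DMSO at 28C until 120 hpf; 5uM trimethyltin chloride as positive control. Otic vesicle malformation scored present/absent by brightfield; dead embryos not scored; gain fitted versus DMSO.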

[13] = Tanguay_ZF_120hpf_PE_legacy: (Legacy) Oregon State University Tanguay Lab 120 Hour Post-fertilization zebrafish Assay for Pericardial Edema (AID 2283640)
Procedure, shortened: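 Tropical 5D wild-type zebrafish embryos were statically exposed until 120 hpf at 28C, with 0.64% DMSO final. Pericardial edema was scored by brightfield as present or absent; endpoints were not scored in dead embryos.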

[14] = Tanguay_ZF_120hpf_BRAI_legacy: (Legacy) Oregon State University Tanguay Lab 120 Hour Post-fertilization zebrafish Assay for Brain Malformation (AID 2283641)
Procedure, shortened: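 Tropical 5D wild-type zebrafish embryos exposed statically until 120 hpf at 28C, 0.64% DMSO final, sealed and dark. Brain malformation scored present/absent by brightfield at 120 hpf; dead embryos excluded. Trimethyltin chloride 5uM positive control.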

[15] = Tanguay_ZF_120hpf_SOMI_legacy: (Legacy) Oregon State University Tanguay Lab 120 Hour Post-fertilization zebrafish Assay for Somite Malformation (AID 2283647)
Procedure, shortened: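 Dechorionated Tropical 5D wild-type zebrafish embryos, one per well from 6 hpf, statically exposed at 28C to 120 hpf in 0.64% DMSO; somite malformation scored present/absent by brightfield; trimethyltin 5 uM positive control; dead embryos not scored.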

[16] = Tanguay_ZF_120hpf_PFIN_legacy: (Legacy) Oregon State University Tanguay Lab 120 Hour Post-fertilization zebrafish Assay for Pectoral Fin Malformation (AID 2283648);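 further: each larva judged yes or no for fin defect by brightfield with dead larvae skipped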
Procedure, shortened: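 Dechorionated Tropical 5D wild-type zebrafish embryos, one per well, statically exposed from 6 to 120 hpf at 28C with 0.64% DMSO final. Pectoral fin malformation scored present/absent by brightfield at 120 hpf; not scored in dead embryos.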

[17] = Tanguay_ZF_120hpf_CFIN_legacy: (Legacy) Oregon State University Tanguay Lab 120 Hour Post-fertilization zebrafish Assay for Caudal Fin Malformation (AID 2283649)
Procedure, shortened: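 Dechorionated Tropical 5D wild-type embryos, one per well from 6 hpf, static exposure to 120 hpf at 28C in 0.64% DMSO. Caudal fin malformation scored by brightfield as present/absent; not scored in dead embryos.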

[18] = Tanguay_ZF_120hpf_CIRC_legacy: (Legacy) Oregon State University Tanguay Lab 120 Hour Post-fertilization zebrafish Assay for Circulatory Malformation (AID 2283651)
Procedure, shortened: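 Dechorionated wild-type 5D zebrafish embryos, one per well, statically exposed from 6 to 120 hpf at 28C with 0.64% DMSO; circulatory malformation scored present/absent by brightfield microscopy at 120 hpf, dead embryos excluded.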

[19] = target: Cellular tumor antigen p53 (Homo sapiens) (UniProt P04637); assay: TOX21_p53_BLA_p4_ratio: Tox21 HCT-116 p53 Agonism Beta-lactamase Assay, Ratio, Phase 4 (AID 2283601)
Procedure, shortened: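 HCT-116 p53 beta-lactamase reporter cells (4000/well) preincubated 5 h, then compound (217-fold dilution of DMSO stock) for 16 h at 37C. CCF4-AM substrate added 2 h at room temperature; 460/530 nm emission ratio fitted upward versus DMSO.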

[20] = Tanguay_ZF_120hpf_PIG_legacy: (Legacy) Oregon State University Tanguay Lab 120 Hour Post-fertilization zebrafish Assay for Pigmentation Malformation (AID 2283650)
Procedure, shortened: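 Dechorionated Tropical 5D wild-type embryos, one per well from 6 hpf, statically exposed at 28C in the dark until 120 hpf, 0.64% DMSO final. Pigmentation scored present/absent by brightfield microscopy; dead embryos not scored; fitted versus DMSO.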

Measured: outcome

Chain of Cellular tumor antigen p53 (Homo sapiens) (P04637 whole entry, looked up): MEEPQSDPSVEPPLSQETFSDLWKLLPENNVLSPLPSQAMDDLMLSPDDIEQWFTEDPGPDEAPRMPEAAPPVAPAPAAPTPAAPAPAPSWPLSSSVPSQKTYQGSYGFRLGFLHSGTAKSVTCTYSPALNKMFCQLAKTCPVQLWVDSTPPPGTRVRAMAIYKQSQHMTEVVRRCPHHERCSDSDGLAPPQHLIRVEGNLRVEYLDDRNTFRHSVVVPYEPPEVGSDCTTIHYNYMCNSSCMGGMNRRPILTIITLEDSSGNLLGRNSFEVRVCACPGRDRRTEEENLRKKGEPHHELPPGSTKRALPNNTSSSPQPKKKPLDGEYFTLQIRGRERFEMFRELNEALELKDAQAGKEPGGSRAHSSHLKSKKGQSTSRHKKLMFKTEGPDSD

Cc1cc(SC2=C(O)C[C@@](CCc3ccc(N)cc3)(C(C)C)OC2=O)c(C(C)(C)C)cc1CO
inactive: [1] | [2] | [3] | [4] | [5] | [6] | [7] | [8] | [9] | [10] | [11] | [12] | [13] | [14] | [15] | [16] | [17] | [18]

CCCCC(CC)COC(=O)CCCCCCCC(=O)OCC(CC)CCCC (centres undefined)
inactive: [1] | [2] | [3] | [4] | [5] | [19] | [6] | [7] | [8] | [9] | [10] | [11] | [12] | [15] | [16] | [17] | [20] | [18]

COC(=O)CCCC(=O)OC
inactive: [1] | [2] | [3] | [4] | [5] | [19] | [6] | [7] | [8] | [9] | [10] | [11] | [12] | [13] | [14] | [15] | [16] | [17]

— PubChem BioAssay (EPA / NIEHS)
